CFTR F508del cor – CFTR F508del correction in bronchial cells; CFBE cells, YFP halide quenching; stimulated with forskolin plus potentiator P3; % fluorescence drop versus neutral controls; activity (quench increase), % at 7.58 µM; hit rate 0.36% among 350,000;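 active = mean added fluorescence quench of at least 8% versus neutral control, with both replicates also reaching 8%; inconclusive = only one of the mean or replicate conditions met; inactive = mean below 8% and not both replicates reaching 8%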;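 also: cells transiently co-express mutant CFTR-F508del with the halide-sensitive YFP; corrector assay measuring rescue of mutant channel to the surface after 24 h compound exposure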
FGF22 binding – FGF22 (human) thermal shift binding; recombinant FGF22 thermal shift, SYPRO orange fluorescence; percent of sucrose octasulfate shift, DMSO zero; activity (Tm shift, normalised), % at 9.99 µM; hit rate 1.5% among 340,000;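 active = mean Tm shift, scaled 0 neutral to 100 positive control, at about 1.3% or above, every replicate too, limit read from the data; inconclusive = no clear call, values can overlap the other calls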
Target sequence (Q9HCT0 whole entry, looked up): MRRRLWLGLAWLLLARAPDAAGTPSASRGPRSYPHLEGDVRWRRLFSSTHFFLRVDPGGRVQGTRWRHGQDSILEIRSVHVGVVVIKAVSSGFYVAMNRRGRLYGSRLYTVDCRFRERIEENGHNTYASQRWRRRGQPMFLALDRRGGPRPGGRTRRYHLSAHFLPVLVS
Vif imaging – HIV Vif inhibition; HEK293T cells, Vif self-association by quenched fluorescence, imaging, 24 h; inhibition, % at 7.49 µM; hit rate 0.35% among 340,000; in the data active = inhibition above about 50%, passing the limit was not always enough; inconclusive = no clear call, values can overlap the other calls; inactive = below about 31%
* hit, by the source's call; ? = inconclusive; nt = not tested or not shown. Sampled rows, rich in hits. Any-hit rate of the full collection: about 1.7%.

SMILES | CFTR F508del cor | FGF22 binding | Vif imaging
COc1ccc(CCNC(=O)CN(c2cc([N+](=O)[O-])ccc2OC)S(C)(=O)=O)cc1OC | 2 | 43* | -3
C[C@@H]1CN([C@@H](C)CO)S(=O)(=O)c2ccc(/C=C/c3ccccc3)cc2O[C@H]1CN(C)C(=O)Nc1ccc(F)cc1 | 4 | 1.6* | nt
O=C(C[C@@H]1CC[C@@H]2[C@H](COC[C@H](O)CN2Cc2ccc(Cl)cc2)O1)Nc1nccs1 | 1 | 0 | nt
C[C@@H]1CN([C@H](C)CO)C(=O)c2cccc(NS(=O)(=O)c3ccc(F)cc3)c2O[C@@H]1CN(C)S(C)(=O)=O | -2 | 0 | nt
CCc1nnc(NC(=O)c2ccc(OCc3c(C)noc3C)c(OC)c2)s1 | 1 | 43* | 14
CCCSc1ccc2nc(NC(=O)OC)[nH]c2c1 | -4 | 0 | 160*
NC(=O)c1cc(C(=O)c2ccccc2Cl)c[nH]1 | -1 | 43* | -2
CCOC(=O)c1sc(-c2ccc(Br)cc2)cc1N | -1 | 0 | 2
COCC(=O)N1CC2(C1)[C@H](c1ccc(-c3cccc(C)c3)cc1)[C@@H](CO)N2C(=O)C1CC1 | 1 | nt | nt
Cc1ccc(NC(=O)CCNC(=O)c2ccccc2)cc1F | 0 | 0 | 19
NS(=O)(=O)c1ccc(CNC(=S)Nc2ccc(F)c(Cl)c2)cc1 | 4 | 43* | -3
CCOC(=O)C1(CCOc2ccccc2)CCN(Cc2ccc(C(=O)OC)cc2)CC1 | 1 | 0 | -1
Cc1cc(C(=O)N2CCN(c3cccc(Cl)c3)CC2)c(C)o1 | nt | nt | 24
O=C(Nc1c2c(nc3ccccc13)CCCC2)c1ccccc1F | -2 | 0 | -6
COc1ccc(OC)c(NC(=O)C2CCN(S(=O)(=O)c3cccs3)CC2)c1 | nt | nt | 3
Cc1nn2c(COc3ccc(NC(=O)c4ccccc4Cl)cc3)nnc2c2ccccc12 | nt | nt | 99*
CC(=O)N(C)C[C@@H]1Oc2ncc(C#Cc3cccnc3)cc2C(=O)N([C@@H](C)CO)C[C@@H]1C | 0 | nt | nt
O=C(N/N=C/c1c[nH]c2ccccc12)c1ccc(Cl)cc1 | 2 | 0 | -11
O=C(C[C@H]1CC[C@@H]2[C@H](COC[C@@H](O)CN2Cc2cccc(Cl)c2)O1)N1CCCCC1 | -2 | 0 | nt
O=C(CCN1CCCCC1)N1CCc2c([nH]c3ccccc23)C1c1cccnc1 (stereo not drawn) | 8.9* | 0 | 12
C[C@H](CO)N1C[C@H](C)[C@@H](CN(C)S(=O)(=O)c2ccc(F)cc2)OCCCC[C@H](C)Oc2ccc(NS(=O)(=O)c3cccs3)cc2C1=O | 0 | 0 | nt
Cc1cccc(NC(=O)C(=O)NCCCN2CCOCC2)c1 | -2 | 43* | 1
CC1=C(C(=O)Nc2ccccc2)C(c2ccccc2[N+](=O)[O-])NC(=O)N1 (stereo not drawn) | 1 | 43* | -2
NS(=O)(=O)c1ccc(N/C=C/C(=O)c2ccc(Br)cc2)cc1 | 2 | 0 | -5
C=CCNC(=S)NC1CC(C)(C)NC(C)(C)C1 | nt | 0 | 0
SMILES | CFTR F508del cor | FGF22 binding | Vif imaging
Nc1ccc(S(=O)(=O)c2ccc(N)nc2)cc1 | -2 | 0 | 57*
CCOC(=O)C1=C(O)/C(=C/c2ccc(-c3ccccc3C(=O)O)o2)SC1=Nc1ccc(C)cc1 | -2 | 0 | -9
CCOC(=O)C1CN(Cc2ccccc2)C(=O)C1=O (stereo not drawn) | -2 | 0 | 0
COc1cc(NCCCNC(C)C)c2nccc(C)c2c1 | -4 | 0 | 67*
CC(=O)N(C)C[C@H]1Oc2ncc(-c3cncnc3)cc2C(=O)N([C@H](C)CO)C[C@@H]1C | 1 | 0 | nt
COC(=O)c1cccc(NC(=O)CSc2nnc(-c3ccco3)o2)c1 | -1 | 0 | 58*
CCN(CC)c1ccc(C(=O)NNC(=O)CCNC(=O)c2ccccc2)cc1 | -1 | 0 | -1
O=C(NCC[C@H]1CC[C@H](NC(=O)C2CC2)[C@@H](CO)O1)Nc1ccc(C(F)(F)F)cc1 | 3 | 0 | nt
COc1ccccc1S(=O)(=O)N[C@@H]1CC[C@H](CCNC(=O)C2CCC2)O[C@H]1CO | 2 | 0 | nt
Cc1cccc(Nc2nc(-c3ccc4c(c3)OCCO4)cs2)c1 | nt | nt | 0
COC(=O)C1=CN(c2ccc(N3CCOCC3)cc2)C(N)=C(C#N)C1c1ccccc1 (stereo not drawn) | 0 | 0 | nt
CC(C)c1ccc(NC(=O)CN2C(=O)NC3(CCCCCCC3)C2=O)cc1 | 9.5* | 0 | 12
CNC(=O)C[C@H]1CC[C@H]2[C@H](COc3ccc(NC(=O)Nc4ccccc4)cc3C(=O)N2C)O1 | 1 | 0 | nt
N#C[C@H]1[C@H](c2ccc(-c3ccccc3F)cc2)[C@@H](CO)N1C(=O)C1CCOCC1 | 3 | 0 | nt
C[C@@H](O)C#Cc1cnc2c(c1)C(=O)N([C@@H](C)CO)C[C@H](C)[C@@H](CN(C)C(=O)Cc1ccccn1)O2 | 3 | 0 | nt
O=C(C[C@@H]1C=C[C@H](NC(=O)C2CC2)[C@H](CO)O1)NCCCN1CCOCC1 | 0 | 1 | nt
C[C@@H]1CN([C@H](C)CO)C(=O)c2cc(NS(=O)(=O)c3ccc(F)cc3)ccc2O[C@H]1CN(C)S(=O)(=O)c1cccs1 | -2 | 0 | nt
COc1ccc(NC(=O)c2ccccc2)cc1 | 1 | 0 | 3
O=C1/C(=C/c2ccccn2)SC(=S)N1NS(=O)(=O)c1ccccc1 | -1 | nt | 14
Cn1nnnc1SCc1ccc(C(=O)Nc2ccc(Br)cc2)cc1 | nt | nt | 81*
Cc1ccc(NC(=O)CCNC(=O)c2ccc([N+](=O)[O-])cc2)cc1S(=O)(=O)N(C)C | 0 | 0 | -8
O=C(N=Nc1c(O)[nH]c2ccc(Br)cc12)c1ccccc1-n1cccc1 | 13* | 0 | 26
CCOC(=O)C1(CCCc2ccccc2)CCN(Cc2nccn2CC)CC1 | 0 | 43* | -1
COc1ccc(S(=O)(=O)N2CCCCC2)cc1NC(=O)c1ccccc1 | -5 | 0 | -6
C[C@H](CO)N1C[C@H](C)[C@@H](CN(C)Cc2ccc(-c3ccccc3)cc2)Oc2ccc(N(C)C)cc2CC1=O | 1 | 0 | nt
SMILES | CFTR F508del cor | FGF22 binding | Vif imaging
COC(=O)C1SCC2C(=O)N(Cc3ccccc3)CC(=O)N21 (stereo not drawn) | 1 | 43* | 3
CCc1ccc(NC(=S)N(CCCN2CCOCC2)Cc2ccccn2)cc1 | nt | nt | 3
O=C(c1cnccn1)N1CCc2c([nH]c3ccccc23)C1c1cccc(Cl)c1 (stereo not drawn) | -1 | 1 | -3
Cc1c(C(=O)C(C)C)n(C)c2ccccc12 | nt | nt | 59*
C[C@@H]1CN([C@H](C)CO)C(=O)c2cccc(NC(=O)Nc3ccc(F)cc3)c2O[C@H]1CN(C)Cc1ccccc1 | 2 | 0 | nt
CC(=O)NC1=NN(C(C)=O)C(C)(CC(=O)OC(C)(C)C)S1 (stereo not drawn) | -5 | 43* | 7
CN1CCN(CC(=O)NC2CCCCC2)CC1 | nt | nt | 92*
Cc1noc(NS(=O)(=O)c2ccc(NC(=O)c3ccc(Cl)c(S(=O)(=O)N(C)c4ccccc4)c3)cc2)c1C | 3 | 0 | -4
CSCCC(NS(=O)(=O)c1ccc2ccccc2c1)C(=O)O (stereo not drawn) | nt | nt | -2
